The campaign covered roughly 13,000 compounds. About 3,200 (25%) showed an effect of 50% or more. Some of the results follow.
tested on: P. falciparum stage V gametocytes; set-up: BacTiter-Glo ATP luminescence viability of purified stage V gametocytes in 384-well plates, per cent inhibition versus DMSO; details: 48 h, 5 µM; inhibitor

| Compound | % Inhibition [%] |
| --- | --- |
| COc1ccc2nccc([C@@H](O)CN3CCC(NC(=O)c4ccc(-c5ccc(C#N)cc5)cc4)CC3)c2c1 [TCMDC-141001] | 7.804 |
| CCCC(C)N(Cc1ccc(C(C)(C)C)cc1)C(=O)c1cccc(C#N)c1 (stereo not drawn) [TCMDC-139784] | -24.96 |
| O=c1cc(-c2ccc3ccccc3c2)[nH]c2ccccc12 [TCMDC-138937] | 4.967 |
| O=C(Nc1cccc(-c2cccc(-c3nc4ccc(C(F)(F)F)cc4[nH]3)c2)c1)c1csnn1 [TCMDC-136902] | 10.49 |
| COc1ccc(CN2CCC(Oc3cccc(NC(=O)c4ccc(C(F)(F)F)cc4)c3)CC2)cc1 [TCMDC-133735] | -21.77 |
| CCCCN(CCCC)CCCN(CCCN(CCCC)CCCC)c1cc(C)nc(Nc2ccc(Cl)cc2)n1 [TCMDC-137487] | 97.2 |
| N#Cc1ccc2c(c1)CCN(CCC1CCC(NC(=O)c3cc4cccc([N+](=O)[O-])c4[nH]3)CC1)C2 (stereo not drawn) [TCMDC-139188] | 23.84 |
| CN1CCN(CC(=O)Nc2ccc(-c3ccc(-c4nc5ccc(C(F)(F)F)cc5[nH]4)cc3)cc2)CC1 [TCMDC-136985] | -42.42 |
| COc1cc(Cc2c(C)nc3nc(N)nc(N)c3c2C)c(Br)c(OC)c1OC [TCMDC-137644] | 1.652 |
| Cc1cccc2[nH]c(-c3cccc(-c4cccc(NC(=O)Nc5ccsc5)c4)c3)nc12 [TCMDC-133213] | -5.013 |
| CS(=O)(=O)c1ccc(-c2nc(NCC3CCCCC3)cc(C(F)(F)F)n2)cc1 [TCMDC-138597] | 3.227 |
| COc1ccc(C(C(=O)NC2CCN(C[C@H](O)c3ccnc4ccc(OC)cc34)CC2)N2CCN(c3ccc(Cl)c(Cl)c3)CC2)cc1 (stereo partly drawn) [TCMDC-141101] | 14.7 |
| CC(C)CCN1CCCN(Cc2ccc(C(=O)NCc3ccc(Cl)cc3)cc2)CC1 [TCMDC-136452] | -12.3 |
| COCC(=O)N(Cc1ccccc1-c1cccc(CNCCc2ccccc2)c1)C1CCN(Cc2ccccc2)CC1 [TCMDC-140533] | 103.5 |
| Cn1cc(CCNc2ccnc(N3CCC(c4ncc[nH]4)CC3)n2)c2ccccc21 [TCMDC-135120] | 26.64 |
| CC1=C(C(=O)Nc2cc3cn[nH]c3cc2F)C(c2cccc(O)c2F)CC(=O)N1 (stereo not drawn) [TCMDC-136296] | 76.63 |
| COc1ccc(CN(C)CCCc2ccc(NC(=O)c3cccc4c(=O)c5ccccc5[nH]c34)cc2)cc1OC [TCMDC-131963] | 13.74 |
| Nc1ncc(-c2ccsc2)c2ccc(-c3cnc[nH]3)cc12 [TCMDC-135369] | -1.546 |
| O=C(CCc1ccccc1)NC(c1ccc(Cl)cc1)c1ccc2cccnc2c1O (stereo not drawn) [TCMDC-123537] | 82.06 |
| COC(=O)c1cccc(CNCc2cccc(-c3ccc(-c4nc5ccccc5[nH]4)cc3)c2)c1.O=C(O)C(F)(F)F [TCMDC-132959] | -6.074 |
| CCc1nc2c(N)nc(N)nc2nc1-c1ccc(OC)cc1 [TCMDC-132107] | 7.623 |
| COc1ccc(CNCCc2cccs2)cc1-c1ccc(OC)c(S(=O)(=O)NCCN2CCCC2)c1 [TCMDC-132476] | 71.75 |
| CC(O)C1CCCCN1C(=O)c1ccc(-c2ccc(-c3nc4cc(F)ccc4[nH]3)cc2)cc1 (stereo not drawn) [TCMDC-132338] | 65.53 |
| NC12CC3CC(CC(C3)C1)C2 [TCMDC-125869] | 6.577 |
| CN(C)c1ccnc2ccc(NC(=O)Nc3ccnc4ccccc34)cc12 [TCMDC-139749] | 70.09 |
| COCCOc1cccc(CN2CCC(c3cc4nc(C)cc(C(F)(F)F)n4n3)C2)c1 (stereo not drawn) [TCMDC-134506] | -5.307 |
| O=C(N[C@H]1CCN(Cc2ccc(OCCN3CCNCC3)c(Cl)c2)C1)c1ccc(Cl)c(Cl)c1 [TCMDC-140274] | 104.1 |

From PMC4552634, “A New Set of Chemical Starting Points with Plasmodium falciparum Transmission-Blocking Potential for Antimalarial Drug Discovery” (PLoS ONE, 2015)
